Reference: PubChem BioAssay (NCI)
The panel holds about 83,000 compounds, 20% with a hit somewhere; the sample as a whole holds those more often.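 Values shown are percent growth following 48 h exposure of cells in 96-well plates to a single concentration of compound; below 10 was considered active.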 Unmarked numbers belong to inactive results. Calls of active or inactive are those of the source.

Test system: T-47D breast
Assay: NCI-60 one-dose screen, 48 h (100 = growth as untreated, 0 = no growth, -100 = all killed)
Conditions: 10 µM unless noted
Protocol: Growth inhibition of the T-47D human tumor cell line is measured as a screen for anti-cancer activity. Cells are grown in 96 well plates and exposed to the test compound for 48 hours. Compounds are tested at a single concentration, which is 10^-5 M for most compounds. The reported endpoint is percent growth (GI% or GIPRCNT), where numbers from 0 - 100% represent growth inhibition, and numbers from -100% - 0 represent cell death. For example, a value of 40 represents 60% growth inhibition. A value of 0 means no net growth occurred over the course of the experiment. A value of -40 indicates 40% of cells at the beginning of the experiment died by the end of the experiment. A value of -100 means all cells are dead at the end of the experiment.
NCI-60 Human Tumor Cell Lines Screen was performed using the standard one-dose NCI protocol, which is described in more detail at https://dtp.cancer.gov/discovery_development/nci-60/default.htm.
Compounds with GIPRCNT values below 10 were considered active. Activity score was based on GIPRCNT using the following formula: […]
Score is 0 for GIPRCNT values of 100 or above, 50 for GIPRCNT values of 0, and 100 for GIPRCNT values of -100.

Q: How did the growth turn out when O=C1Nc2ccccc2/C1=C/C(=O)c1ccc(N2CCOCC2)cc1 was run?
A: 81.1%

Q: For Cc1ccc(Oc2c(/C=N/NC(=O)Cn3c(=O)sc4ccccc43)c(C)nn2-c2ccccc2)cc1, which growth is on record?
A: 20.4%

Q: With CCc1ccc(NC(=O)N[C@@H](Cc2cc(F)cc(F)c2)C(=O)N[C@@H]2C(=O)N3C[C@H](O)C[C@H]3C(=O)N3CCOC[C@H]3C(=O)N[C@@H](C)C(=O)N3C[C@H](C)C[C@H]3C(=O)O[C@H]2C)cc1 as the compound, how does the growth read?
A: 18.2%

Q: For CC1(C)C(=O)/C(=C\c2cccnc2)C[C@]2(C)[C@H]3CC[C@@H]4[C@H]5[C@H](C(=O)/C=C/c6cccnc6)CC[C@]5(C(=O)O)CC[C@@]4(C)[C@]3(C)CC[C@@H]12, which growth is on record?
A: -10% [100 µM] (active)

Q: Cn1cc(-c2noc(C(=O)c3cn(C)c4ncccc34)n2)c2ccccc21 was tested. Which growth did it give?
A: 46%

Q: C=C(C)[C@@H]1CC[C@]2(C(=O)N3CCN(C)CC3)CC[C@]3(C)[C@H](CC[C@@H]4[C@@]5(C)C/C(=C/c6ccncc6)[C@H](O)C(C)(C)[C@@H]5CC[C@]43C)[C@@H]12 was tested. Which growth did it give?
A: 10.8% [100 µM]

Q: How did the growth turn out when Cn1cc(-c2nnc(-c3cn(C)c4ncc(Br)cc34)o2)c2ccccc21 was run?
A: 62%

Q: How did the growth turn out when O=C(CSc1nccc(Nc2ccc(S(=O)(=O)Nc3ccccn3)cc2)n1)c1ccc(Cl)cc1 was run?
A: 50.6%

Q: With CCOC(=O)c1nn(C2CCCCO2)c2ccc(NS(=O)(=O)c3ccc(C)cc3)cc12 (stereo not given) as the compound, how does the growth read?
A: 80%

Q: O=[N+]([O-])c1cc(CCl)ccc1OCCBr was tested. Which growth did it give?
A: 88.3%

Q: Cn1cc(-c2nnc(-c3ccccc3)s2)c2cc(Br)cnc21 was tested. Which growth did it give?
A: 44%

Q: CC(C)=CC/C=C(/C)[C@H]1CC[C@]2(C)[C@@H]1CC[C@@H]1[C@@]3(C)CCC(=O)NC(C)(C)[C@@H]3CC[C@]12C was tested. Which growth did it give?
A: -3.77% [100 µM] (active)

Q: How did the growth turn out when Clc1ccc2nc(-c3ccc(-c4ccc(/C=N/NC5=NCCN5)cc4)s3)cn2c1 was run?
A: 92.6%

Q: Which growth does the source give for COc1ccc(NC(=S)NNc2ccc(-c3ccc(OC)c(OC)c3)nn2)cc1 here?
A: 96.4%

Q: How did the growth turn out when CSc1nc(N)c(N=Nc2ccc(S(=O)(=O)Nc3nnc(C)s3)cc2)c(=O)[nH]1 was run?
A: 112%

Q: Cc1cccc([N+](=O)[O-])c1I was tested. Which growth did it give?
A: 104%

Q: Which growth does the source give for COc1ccc2c(c1)c(-c1noc(C(=O)c3cn(C)c4ncc(Br)cc34)n1)cn2C here?
A: 49.7%

Q: Cc1ccccc1-n1nnc(C(=O)Nc2nc3ccc(F)cc3s2)c1C was tested. Which growth did it give?
A: 18.1%

Q: With CCOC(=O)c1nn(C2CCCCO2)c2ccc(NC(=O)CSc3nc4ccccc4c(=O)[nH]3)cc12 (stereo not given) as the compound, how does the growth read?
A: 99.1%

Q: For c1ccc2c(c1)CN(CCCN1CCOCC1)C2, which growth is on record?
A: 101%

Q: How did the growth turn out when Cn1cc(-c2nnc(-c3cn(C)c4ncccc34)s2)c2ccccc21 was run?
A: 47.9%

Q: With Ic1ccc2[nH]cc(SSc3c[nH]c4ccc(I)cc34)c2c1 as the compound, how does the growth read?
A: 26.7%

Q: How did the growth turn out when CC(C)(C)c1cc(C(=O)N2CCC(C(=O)NCCN)CC2)cc(C(C)(C)C)c1 was run?
A: 78.8%

Q: For CCOC(=O)c1sc2nc(-c3cc(OC)c(OC)c(OC)c3)nc(N3CCOCC3)c2c1C, which growth is on record?
A: -6.97% (active)

Q: For COc1ccc(C(=O)c2nccc3cc(OC)c(OC)cc23)cc1OC, which growth is on record?
A: 79.4%

Q: O=[N+]([O-])c1cc([N+](=O)[O-])c(C(F)(F)F)cc1NN=C(c1ccc(O)cc1)c1ccc(O)cc1 was tested. Which growth did it give?
A: -6.47% (active)

Q: How did the growth turn out when CC1(C)CC[C@]2(C(=O)OC(=O)[C@]34CCC(C)(C)C[C@@H]3C3=CC[C@@H]5[C@@]6(C)CCC(=O)C(C)(C)[C@@H]6CC[C@@]5(C)[C@]3(C)CC4)CC[C@]3(C)C(=CC[C@@H]4[C@@]5(C)CCC(=O)C(C)(C)[C@@H]5CC[C@]43C)[C@H]2C1 was run?
A: 48.1% [100 µM]

Q: With O=S(=O)(NCCCNc1nccc(-c2c(-c3cccc(F)c3)nc3occn23)n1)c1cccc2ccccc12 as the compound, how does the growth read?
A: 4.4% (active)

Q: With COc1ccc(NC(=O)Nc2ccc(-c3cccnc3)cc2N2CCC(CO)CC2)cc1 as the compound, how does the growth read?
A: 68.8%

Q: C#CCC(C(=O)OCC)C(=O)OCC was tested. Which growth did it give?
A: 114%

Q: C=C(C)[C@@H]1CC[C@]2(COC(=O)c3ccccc3C(=O)O)CC[C@]3(C)[C@H](CC[C@@H]4[C@@]5(C)CC[C@H](OC(=O)c6ccccc6C(=O)O)C(C)(C)[C@@H]5CC[C@]43C)[C@@H]12 was tested. Which growth did it give?
A: 39.6% [100 µM]

Q: For CCN(CC)CCS(=O)(=O)CCNc1ccnc2cc(Cl)ccc12, which growth is on record?
A: 43.4%

Q: Which growth does the source give for CSc1nc2c(c(=O)n1C)C1(C(=O)N(Cc3ccccc3)c3ccccc31)c1c(nc(SC)n(C)c1=O)N2 here?
A: 63.7%

Q: For CC(C)CCSC1=CC(=O)c2ccccc2C1=O, which growth is on record?
A: -41.4% (active)

Q: With COc1ccc2c(c1)C(C)Cc1c(Cl)nc(C)nc1N2C (stereo not given) as the compound, how does the growth read?
A: 39.6%

Q: For CCOc1cccc2c(NC(C)CCCN(CC)CC)c(C)cnc12 (stereo not given), which growth is on record?
A: 115%

Q: How did the growth turn out when COc1ccc2nc3c(cc2c1)C(=O)CC(c1ccccc1)C3 (stereo not given) was run?
A: 75%

Q: Cc1cccc(C[C@H](NC(=O)Nc2ccc(C)cc2F)C(=O)N[C@@H]2C(=O)N3C[C@H](O)C[C@H]3C(=O)N3CCN(C)C[C@H]3C(=O)N[C@@H](C)C(=O)N3C[C@H](C)C[C@H]3C(=O)O[C@H]2C)c1 was tested. Which growth did it give?
A: 25.9%

Q: Which growth does the source give for C[C@H]1[C@H](C)CC[C@]2(C(=O)O)CC[C@]3(C)C(=CC[C@@H]4[C@@]5(C)C/C(=C/c6cccnc6)[C@H](O)C(C)(C)[C@@H]5CC[C@]43C)[C@H]12 here?
A: 15.2% [100 µM]

Q: How did the growth turn out when C=C(C)[C@@H]1CC[C@]2(COCCC#N)CC[C@]3(C)[C@H](CC[C@@H]4[C@@](C)(CCCNCCC#N)[C@H](C(=C)C)CC[C@]43C)[C@@H]12 was run?
A: 23.4% [100 µM]
